Molecules are shown by their SMILES. Results filed as inconclusive are left out. Where a call stands in place of a potency, no number is given. Calls of active or inactive are those of the source. Calls come from the whole dose curve; as a rule, active = well fitted curve in the direction sought with a large enough effect; inconclusive = small, poorly fitted or top-dose-only effect, or another doubt; inactive = no such curve, though single readings can be large; an effect the other way counts as inactive or inconclusive.

The test system of assay [1] is Zika virus NS2B-NS3 protease (unlinked). The assay can be described thus: Optimization of GU AMC qHTS for Zika virus inhibitors: Unlinked NS2B-NS3 protease assay (AID 1347151). Note: series mostly up to about 52 µM; nearly all actives have a fitted effect of over 80% in size. In a few lines: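 Noncovalent NS2B hydrophilic domain–NS3 protease complex (25 nM final) in 10 mM Tris-HCl pH 8.0, 0.01% Tween 20; AMC substrate, room temperature 15 min (~20% conversion); fluorescence change normalized, 4-parameter Hill fit.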
(Quantitative high-throughput screening tests each substance at several concentrations.)

In assay [2] the test system is Zika virus NS2B-NS3 protease. The assay can be described thus: Primary screen GU AMC qHTS for Zika virus inhibitors (AID 1347154). Note: nearly all actives have a fitted effect of over 70% in size. Note: potency is the fitted concentration of half-maximal effect. In short, it runs like this:
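Fluorogenic AMC-substrate cleavage by noncovalent NS2B-NS3 protease complex (25 nM, pH 8.0 Tris buffer with Tween 20) followed for 15 minutes at room temperature (~20% conversion). Percent inhibition from ex340/em450 signal change, fitted by 4-parameter Hill equation.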

The test system of assay [3] is Zika virus NS2B-NS3 protease (unlinked complex). The assay can be described thus: Primary screen GU Rhodamine qHTS for Zika virus inhibitors: Unlinked NS2B-NS3 protease assay (AID 1347159). Note: nearly all actives have a fitted effect of over 60% in size. In a few lines:
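Unlinked NS2B/NS3, 25 nM; Rhod110 peptide, 1.5 microM; compounds, up to 114 microM. Reaction run 15 min at RT in 10 mM Tris-HCl pH 8.0, 0.01% Tween 20; kinetic fluorescence change fitted with a 4-parameter Hill model.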

Assay [4] deals with Zika virus NS2B-NS3 protease (linked construct). Put plainly: Primary screen NINDS Rhodamine qHTS for Zika virus inhibitors (AID 1347160). Note: nearly all actives have a fitted effect of over 55% in size. In a few lines: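 Single-chain NS2B-NS3 protease, 25 nM, pH 8.0; compounds preincubated 15 min. Activity: Rhodamine110 release from 1.5 microM substrate over 15 min, room temperature, data fitted to 4-parameter Hill.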

On to `Clc1ccc(Cn2c(CN3CCCC3)nc3ccccc32)cc1`, for which the Potency entry in assay [1], in assay [2], in assay [3] and in assay [4] was “inactive” throughout.

Consider `C[C@]12CC[C@@H]3c4ccc(O)cc4CC[C@H]3[C@H]1C[C@@H](O)[C@H]2O`, for which the Potency result in assay [2] is “inactive”.

On to `C[C@]12CCC3c4ccc(O)cc4CCC3C1CCC2=O` (stereo not given in full), for which the Potency entry in assay [2] is “inactive”.

In the case of `O=C(O)c1cc(O)c2c(c1)C(=O)c1cccc(O)c1C2=O`, the Potency in assay [2] is 24.8 µM (active).

Take `CC(C)NCC(O)COc1cccc2[nH]ccc12` (stereo not given): the Potency entry in assay [1], in assay [2], in assay [3] and in assay [4] was “inactive” throughout.

Turning to `CC(=O)OC1C(C)OC(Oc2c(-c3ccc(O)cc3)oc3cc(O)cc(O)c3c2=O)C(O)C1OC(C)=O` (stereo not given), in assay [2], the Potency entry was “inactive”.

As to `COc1ccc(-c2coc3cc(O)ccc3c2=O)cc1`, the Potency in assay [2] was 26.7 µM (active).

Turning to `Clc1ccc(-c2nc3sccn3c2C=NOCc2ccc(Cl)c(Cl)c2)cc1`, the Potency entry in assay [2] is “inactive”.

As to `C[C@H]1[C@H](NC(=O)C(=NOC(C)(C)C(=O)O)c2csc(N)n2)C(=O)N1S(=O)(=O)O`, the Potency result in assay [2] is “inactive”.

Turning to `c1cc(-c2sc(-c3ccncc3)c(-c3ccncc3)c2-c2ccncc2)ccn1`, the Potency result in assay [2] is “inactive”.

Turning to `CC(C)(Cc1ccc2ccccc2c1)NC[C@@H](O)COc1cccc(Cl)c1C#N`, in assay [2], the Potency entry was “inactive”.

Consider `Nc1nc(F)nc2c1ncn2[C@@H]1O[C@H](COP(=O)(O)O)[C@@H](O)[C@H]1O`, for which the Potency result in assay [2] was “inactive”.

In the case of `COc1cc(O)c2c(c1)C(=O)c1cc(C)cc(O)c1C2=O`, in assay [2], the Potency entry was “inactive”.

As to `CC[C@@]1(O)C[C@H](O[C@H]2C[C@H](N(C)C)[C@H](O[C@H]3C[C@H](O)[C@H](O[C@H]4CCC(=O)[C@H](C)O4)[C@H](C)O3)[C@H](C)O2)c2c(cc3c(c2O)C(=O)c2c(O)cccc2C3=O)[C@@H]1C(=O)OC`, in assay [2], the Potency result is “inactive”.

In the case of `O=c1cc(-c2cccc3c2Sc2ccccc2S3)oc(N2CCOCC2)c1`, in assay [2], the Potency result is “inactive”.

With `CC#CCn1c(N2CCC[C@@H](N)C2)nc2c1c(=O)n(Cc1nc(C)c3ccccc3n1)c(=O)n2C`, the Potency result in assay [2] is “inactive”.

As for `C[C@@H]1CCN(C(=O)CC#N)C[C@H]1N(C)c1ncnc2[nH]ccc12`, in assay [2], the Potency result is “inactive”.

On to `N#CC1(c2ccc(NC(=O)c3cccnc3NCc3ccncc3)cc2)CCCC1`, for which the Potency result in assay [2] was “inactive”.

`COCCCCC(=NOCCN)c1ccc(C(F)(F)F)cc1`: the Potency entry in assay [2] was “inactive”.

On to `CC(=Cc1ccccc1)C=C1SC(=S)N(CC(=O)O)C1=O`, for which, in assay [2], the Potency result is “inactive”.

Take `O=C(Nc1cc(Cl)cc2c1[nH]c1cnccc12)c1cccnc1`: in assay [2], the Potency result was “inactive”.

`CCOC1OC(=O)C[C@H]1NC(=O)[C@@H]1CCCN1C(=O)[C@@H](NC(=O)c1ccc(N)c(Cl)c1)C(C)(C)C` (stereo not given in full): in assay [2], the Potency result was “inactive”.

In the case of `NC1CCC(Nc2nc(Nc3ccc(C(=O)N4CCCCC4)cc3)c3ncn(-c4cccc(F)c4)c3n2)CC1` (stereo not given), in assay [2], the Potency result was “inactive”.

On to `C=C1C(=O)OC2C=C(C)CCC=C(C)CCC12` (stereo not given), for which, in assay [2], the Potency entry was “inactive”.

As to `NC(=O)NN=Cc1ccc([N+](=O)[O-])o1`, in assay [2], the Potency entry was “inactive”.

In the case of `OC[C@@H](O)[C@H](O)[C@H](O)[C@@H](O)CO`, the Potency entry in assay [2] was “inactive”.

Regarding `CC(C)C[C@H](CC(=O)O)C(=O)N[C@@H](Cc1c[nH]c2ccccc12)C(=O)N[C@@H](C)c1ccccc1`, in assay [2], the Potency result is “inactive”.

Turning to `CC1=C(/C=C/C(C)=C/C=C/C(C)=C/C(=O)Nc2ccc(O)cc2)C(C)(C)CCC1`, the Potency entry in assay [2] is “inactive”.

`CN(C)CCC=C1c2ccccc2COc2ccc(CC(=O)O)cc21`: in assay [2], the Potency result was “inactive”.

Take `C=C1C(=O)OC(CCCCCCCC)C1C(=O)O` (stereo not given): the Potency result in assay [2] is “inactive”.

In the case of `CO[C@H]1C[C@@H]2CC[C@@H](C)[C@@](O)(O2)C(=O)C(=O)N2CCCC[C@@H]2C(=O)O[C@H]([C@@H](C)C[C@@H]2CC[C@H](O)[C@H](OC)C2)CC(=O)[C@H](C)C=C(C)[C@@H](O)[C@@H](OC)C(=O)[C@H](C)C[C@H](C)C=CC=CC=C1C`, in assay [2], the Potency result was “inactive”.

As for `CCOC(=O)O[C@]1(C(=O)OCCl)CC[C@@H]2[C@H]3CCC4=CC(=O)C=C[C@]4(C)[C@@H]3[C@@H](O)C[C@@]21C`, the Potency entry in assay [2] is “inactive”.

On to `NS(=O)(=O)c1ccc(NC2=CC(=O)c3ccccc3C2=O)cc1`, for which the Potency entry in assay [2] was “inactive”.

With `Cc1c[nH]c(C=C2C(=O)Nc3ccccc32)c1CCC(=O)O`, the Potency entry in assay [2] is “inactive”.

On to `CCN(CC)CCOc1ccc(C(=C(Cl)c2ccccc2)c2ccccc2)cc1`, for which the Potency entry in assay [2] is “inactive”.

For `O=C(OCC#CCSc1nnc(-c2cccc3ccccc23)o1)c1cc2ccccc2s1`, the Potency result in assay [2] is “inactive”.

Take `CCCCCN(C)CCC(O)(P(=O)(O)O)P(=O)(O)O`: the Potency entry in assay [2] is “inactive”.

On to `C[C@@H](O)[C@H]1C(=O)N2C(C(=O)O)=C(S[C@@H]3CN[C@H](C(=O)N(C)C)C3)[C@H](C)[C@H]12`, for which the Potency entry in assay [2] was “inactive”.

Regarding `Nc1ncnc2c1ncn2[C@@H]1O[C@H](CO)C[C@@H]1O`, in assay [2], the Potency result is “inactive”.

For the origin of these results see PubChem BioAssay (NCATS).
